Measurements published in PubChem BioAssay (NCATS).
Records with an inconclusive call do not appear. Active and inactive are the calls of the source. Calls come from the whole dose curve; as a rule, active = well fitted curve in the direction sought with a large enough effect; inconclusive = small, poorly fitted or top-dose-only effect, or another doubt; inactive = no such curve, though single readings can be large; an effect the other way counts as inactive or inconclusive.

Experiments:
[1] = qHTS of pediatric cancer cell lines to identify multiple opportunities for drug repurposing: Primary screen for A673 cells (AID 1347092); note: nearly all actives have a fitted effect of over 45% in size; note: potency is the fitted concentration of half-maximal effect
Procedure, shortened: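 Cell viability of A673 measured by CellTiter-Glo ATP luminescence after 48 hours compound exposure. Dilution series spanned 0.78 nM to 46 µM (MIPE, 11-point) or 0.59 nM to 46 µM (NPC, 8-point); bortezomib 2.3 uM positive control.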

[2] = qHTS of pediatric cancer cell lines to identify multiple opportunities for drug repurposing: Primary screen for SK-N-MC cells (AID 1347093); note: potency is the fitted concentration of half-maximal effect
Procedure, shortened: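 Metabolically active cells were quantified by ATP-dependent luminescence (CellTiter-Glo, 15 min at room temperature) following 48 h treatment. Cells had been plated at 500-1,000 per well and settled for 5 h beforehand.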

[3] = qHTS of pediatric cancer cell lines to identify multiple opportunities for drug repurposing: Primary screen for NB-EBc1 cells (AID 1347095); note: potency is the fitted concentration of half-maximal effect
Procedure, shortened: (§1)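 Plated cells (500-1,000 per well, growth media) were allowed to settle for 5 hours, treated with compound dilutions for 48 hours, then lysed with CellTiter-Glo for 15 min at room temperature before luminescence reading.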

[4] = qHTS of pediatric cancer cell lines to identify multiple opportunities for drug repurposing: Primary screen for U-2 OS cells (AID 1347096); note: nearly all actives have a fitted effect of over 50% in size
Procedure, shortened: (§2)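 Cells (500-1,000/well) rested 5 h, then received compounds for 48 h; metabolically active cells were measured by CellTiter-Glo luminescence. Final concentrations spanned up to 46 µM (MIPE, 11-point) or 0.59 nM-46 µM (NPC, 8-point) in primary screens, 11-point in follow-ups.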

[5] = qHTS of pediatric cancer cell lines to identify multiple opportunities for drug repurposing: Primary screen for SK-N-SH cells (AID 1347098); note: nearly all actives have a fitted effect of over 65% in size; note: potency is the fitted concentration of half-maximal effect
Procedure, shortened: as §2

[6] = qHTS of pediatric cancer cell lines to identify multiple opportunities for drug repurposing: Primary screen for NB1643 cells (AID 1347099); note: nearly all actives have a fitted effect of over 50% in size; note: potency is the fitted concentration of half-maximal effect
Procedure, shortened: as §1

[7] = qHTS of pediatric cancer cell lines to identify multiple opportunities for drug repurposing: Primary screen for BT-12 cells (AID 1347101); note: nearly all actives have a fitted effect of over 25% in size; note: potency is the fitted concentration of half-maximal effect
Procedure, shortened: as §2

[8] = qHTS of pediatric cancer cell lines to identify multiple opportunities for drug repurposing: Primary screen for OHS-50 cells (AID 1347103); note: nearly all actives have a fitted effect of over 40% in size; note: potency is the fitted concentration of half-maximal effect
Procedure, shortened: as §2

[9] = qHTS of pediatric cancer cell lines to identify multiple opportunities for drug repurposing: Primary screen for RD cells (AID 1347104); note: nearly all actives have a fitted effect of over 55% in size; note: potency is the fitted concentration of half-maximal effect
Procedure, shortened: as §1

[10] = qHTS of pediatric cancer cell lines to identify multiple opportunities for drug repurposing: Primary screen for MG 63 (6-TG R) cells (AID 1347105); note: nearly all actives have a fitted effect of over 50% in size; note: potency is the fitted concentration of half-maximal effect
Procedure, shortened: as §1

[11] = qHTS of pediatric cancer cell lines to identify multiple opportunities for drug repurposing: Primary screen for control Hh wild type fibroblast cells (AID 1347106); note: nearly all actives have a fitted effect of over 55% in size; note: potency is the fitted concentration of half-maximal effect
Procedure, shortened: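 Viability after 48 h compound treatment at 37C, 500-1,000 cells/well, read as ATP luminescence with CellTiter-Glo. Primary screens used 11-point (MIPE, 0.78 nM-46 µM) or 8-point (NPC, 0.59 nM-46 µM) final concentrations; follow-up screens used 11-point dilutions.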

[12] = qHTS of pediatric cancer cell lines to identify multiple opportunities for drug repurposing: Primary screen for Saos-2 cells (AID 1347097); note: nearly all actives have a fitted effect of over 40% in size; note: potency is the fitted concentration of half-maximal effect
Procedure, shortened: as §1

[13] = qHTS of pediatric cancer cell lines to identify multiple opportunities for drug repurposing: Primary screen for Rh30 cells (AID 1347107); note: nearly all actives have a fitted effect of over 75% in size; note: potency is the fitted concentration of half-maximal effect
Procedure, shortened: as §2

[14] = qHTS of pediatric cancer cell lines to identify multiple opportunities for drug repurposing: Primary screen for Rh41 cells (AID 1347108); note: nearly all actives have a fitted effect of over 70% in size; note: potency is the fitted concentration of half-maximal effect
Procedure, shortened: as §1

[15] = qHTS of pediatric cancer cell lines to identify multiple opportunities for drug repurposing: Primary screen for BT-37 cells (AID 1347094); note: potency is the fitted concentration of half-maximal effect
Procedure, shortened: as §1

[16] = qHTS of pediatric cancer cell lines to identify multiple opportunities for drug repurposing: Primary screen for LAN-5 cells (AID 1347100); note: potency is the fitted concentration of half-maximal effect
Procedure, shortened: as §2

[17] = qHTS of pediatric cancer cell lines to identify multiple opportunities for drug repurposing: Confirmatory screen for A673 cells (AID 1347110);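 note: potency is the fitted concentration of half-maximal effect; cells exposed to compound for 48 h before the viability read; nearly all actives have a fitted effect of over 65% in size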
Procedure, shortened: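 Viability was read as ATP luminescence (CellTiter-Glo) after 48 h of compound exposure at 37 C in A673 cells seeded at 500-1,000/well. Titrations reached 46 uM final, with 11 points in the confirmatory screen. Concentration-response curves were fitted directly.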

[18] = qHTS of pediatric cancer cell lines to identify multiple opportunities for drug repurposing: Confirmatory screen for SK-N-MC cells (AID 1347111);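 note: potency is the fitted concentration of half-maximal effect; cells exposed to compound for 48 h before the readout; nearly all actives have a fitted effect of over 70% in size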
Procedure, shortened: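 Seed 500-1,000 cells/well; rest 5 h at 37 degrees C. Pin-transfer compounds, 11-point titration. Incubate 48 h. Add CellTiter-Glo, 15 min RT, read luminescence.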

[19] = qHTS of pediatric cancer cell lines to identify multiple opportunities for drug repurposing: Primary screen for Rh18 cells (AID 1347102); note: nearly all actives have a fitted effect of over 65% in size; note: potency is the fitted concentration of half-maximal effect
Procedure, shortened: as §2

Measured: Potency

COCCOC(=O)C1=C(C)NC2=C(C(=O)CC(c3ccccc3OC)C2)C1c1cccc(O)c1 (stereo not drawn)
active: [1] 23.5 µM | [2] 18.7 µM | [3] 18.7 µM | [5] 13.6 µM | [6] 20.9 µM | [8] 19.3 µM | [9] 18.7 µM | [10] 14.8 µM
inactive: [4] | [7] | [11]

COc1cc(NC(=O)c2ccc(-c3ccc(Cl)cc3)o2)cc(OC)c1
active: [1] 7.43 µM | [2] 1.32 µM | [5] 1.52 µM | [6] 6.62 µM | [10] 7.43 µM | [11] 10.5 µM | [13] 7.43 µM | [14] 7.43 µM
inactive: [3] | [12]

CN1CCN(CCOc2cc(OC3CCOCC3)c3c(Nc4c(Cl)ccc5c4OCO5)ncnc3c2)CC1
inactive: [11]
active: [1] 11.8 µM | [2] 11.8 µM | [15] 7.69 µM | [5] 13.6 µM | [8] 17.2 µM | [9] 20.9 µM

Nc1ncnc2c1nc(Cl)n2[C@@H]1O[C@H](CO)[C@@H](O)[C@@H]1O
active: [1] 23.5 µM | [2] 26.4 µM | [6] 16.6 µM | [8] 15.3 µM | [9] 29.6 µM | [10] 29.6 µM | [11] 23.5 µM
inactive: [3] | [12] | [7]

Cc1c(NC(=O)c2ccc(C(C)(C)C)cc2)cccc1-c1cn(C)c(=O)c(Nc2ccc(C(=O)N3CCOCC3)cc2)n1
inactive: [11]
active: [1] 9.35 µM | [2] 18.7 µM | [3] 18.7 µM | [12] 18.7 µM | [8] 24.3 µM

CC[C@H]1OC(=O)[C@H](C)[C@@H](O[C@H]2C[C@@](C)(OC)[C@@H](O)[C@H](C)O2)[C@H](C)[C@@H](O[C@@H]2O[C@H](C)C[C@H](N(C)C)[C@@H]2O)[C@](C)(O)C[C@@H](C)CN(C)[C@H](C)[C@@H](O)[C@]1(C)O
not listed: [5] | [9] | [12] | [15] | [16] | [17] | [18] | [19]
inactive: all other assays above

CO[C@H]1C(=O)[C@]2(C)[C@@H](OC)C[C@H]3OC[C@@]3(OC(C)=O)[C@H]2[C@H](OC(=O)c2ccccc2)[C@]2(O)C[C@H](OC(=O)[C@H](O)[C@@H](NC(=O)OC(C)(C)C)c3ccccc3)C(C)=C1C2(C)C
inactive: [4] | [5] | [6] | [11] | [13]
active: [1] 0.001 µM | [2] 29.6 µM | [12] 0.001 µM | [16] 0.001 µM | [14] 0.001 µM | [17] 0.0059 µM | [18] 0.0033 µM

O=C1c2c(O)cc(O)cc2O[C@H](c2cc(O)c(O)c(O)c2)[C@H]1O
inactive: [4] | [11] | [13]
active: [1] 14.8 µM | [2] 4.18 µM | [12] 23.5 µM | [6] 23.5 µM | [16] 26.4 µM

O=c1cc(-c2ccccc2)oc2cc(O)cc(O)c12
not listed: [5] | [7] | [12] | [14] | [15] | [16] | [17] | [18]
inactive: all other assays above

O=c1cc(-c2ccccc2)oc2cc(O)c(O)c(O)c12
active: [12] 18.7 µM
inactive: [1] | [2] | [3] | [6] | [9] | [10] | [11]

COc1cc2ncnc(-n3nc(-c4ccccn4)nc3N)c2cc1OC
inactive: [4] | [10] | [14]
active: [1] 3.72 µM | [2] 4.69 µM | [3] 14.8 µM | [12] 4.69 µM | [6] 4.69 µM | [8] 2.17 µM

N#CC1(c2ccc(NC(=O)c3cccnc3NCc3ccncc3)cc2)CCCC1
not listed: [7] | [8] | [12] | [15] | [17] | [18] | [19]
inactive: all other assays above

CC(C)OC(=O)CCCC=CC[C@@H]1[C@H](C=C[C@@H](O)COc2cccc(C(F)(F)F)c2)[C@H](O)C[C@@H]1O
active: [3] 23.5 µM | [12] 14.8 µM | [6] 23.5 µM | [7] 19.3 µM | [9] 33.2 µM
inactive: [1] | [4] | [10] | [11]

O=c1cc(-c2ccc(O)cc2)oc2cc(O)cc(O)c12
inactive: [11]
active: [1] 1.18 µM | [15] 3.06 µM | [3] 4.69 µM | [6] 0.469 µM | [16] 3.32 µM | [7] 3.43 µM | [19] 2.35 µM | [8] 3.06 µM | [9] 2.96 µM | [10] 18.7 µM

Cc1c(O)cccc1C(=O)N[C@@H](CSc1ccccc1)[C@H](O)CN1C[C@H]2CCCC[C@@H]2C[C@@H]1C(=O)NC(C)(C)C
active: [1] 23.5 µM | [2] 16.6 µM | [12] 26.4 µM | [19] 18.7 µM | [8] 24.3 µM | [9] 26.4 µM | [10] 18.7 µM
inactive: [11]

COc1cc(N2CCC(N3CCN(C)CC3)CC2)ccc1Nc1ncnc(Nc2ccccc2S(=O)(=O)C(C)C)n1
active: [1] 9.35 µM | [15] 15.3 µM | [5] 27.1 µM | [13] 5.26 µM | [14] 5.26 µM
inactive: [4] | [12] | [10] | [11]

OC[C@H]1O[C@@H](Oc2cc(O)cc(C=Cc3ccc(O)cc3)c2)[C@H](O)[C@@H](O)[C@H]1O
inactive: [3] | [4] | [6] | [16] | [7] | [9] | [10] | [11] | [13] | [14]
active: [1] 9.35 µM

CC(C)(C)COc1ccc(-n2cc(C(=O)O)cn2)cc1C#N
inactive: [1] | [15] | [4] | [16] | [7] | [19] | [9] | [11] | [13] | [14]
